# About 3,000 (1.5%) of roughly 200,000 compounds were called active. For the sample, actives were picked, then their nearest neighbours and some compounds at random. A number with no mark means an inactive call.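 The calls were made as follows: active = inhibition above about 50% when tested at 10 µM (limit read from the data); inactive = the rest.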
# Target: Luciferin 4-monooxygenase (Photinus pyralis) (UniProt P08659)
# Assay: firefly luciferase enzyme inhibitors, primary screen, artefact control for luciferase-based inhibitor screens, biochemical, luminescence, ATPLite (AID 1006)
# Conditions: 10 min, at 10 µM, hits give high values
# Sequence of Luciferin 4-monooxygenase (Photinus pyralis) (P08659 whole entry, looked up): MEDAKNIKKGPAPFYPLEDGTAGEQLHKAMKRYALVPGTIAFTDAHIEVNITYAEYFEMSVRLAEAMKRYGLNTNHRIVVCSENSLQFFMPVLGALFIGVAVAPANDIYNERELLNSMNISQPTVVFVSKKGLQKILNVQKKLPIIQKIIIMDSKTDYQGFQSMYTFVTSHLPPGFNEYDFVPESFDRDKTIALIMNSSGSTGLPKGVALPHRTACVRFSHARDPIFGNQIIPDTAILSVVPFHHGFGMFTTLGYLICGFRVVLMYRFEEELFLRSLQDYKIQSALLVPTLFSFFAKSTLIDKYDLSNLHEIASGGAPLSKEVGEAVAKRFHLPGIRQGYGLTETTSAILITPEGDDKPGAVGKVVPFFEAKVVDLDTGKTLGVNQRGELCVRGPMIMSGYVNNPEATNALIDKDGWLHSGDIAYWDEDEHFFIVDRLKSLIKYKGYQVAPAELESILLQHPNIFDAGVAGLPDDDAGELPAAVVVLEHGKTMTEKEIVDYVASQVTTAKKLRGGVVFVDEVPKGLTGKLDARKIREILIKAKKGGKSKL
row,SMILES,inhibition
1,Cc1ccc2c(c1)C(c1ccccc1)N(C(=O)c1ccc(S(=O)(=O)N3CCOCC3)cc1)CC(=O)N2 (configuration not stated),-5.3%
2,O=C(Oc1ccc(-c2nc(-c3ccccn3)no2)cc1)c1ccccc1,65.5% (active)
3,Cc1ccnc(Nc2nc3ccccc3s2)n1,34.9%
4,CCNC(=O)CC1C(=O)N(c2ccc(F)cc2)C(=O)N1CCc1sccc1C (configuration not stated),-3.3%
5,Cc1nn(C)cc1/C=N/NC(=O)c1sc2ccccc2c1Cl,11.2%
6,CCCCCC(=O)Nc1ccc2oc(-c3ccncc3)nc2c1,-5.7%
7,Cc1cccc(N2C(=O)c3cccnc3C2=O)c1,68.5% (active)
8,CNC(=O)c1cc2c(ccc3ccccc32)oc1=N,7.1%
9,COc1ccc(F)c(-c2nc(CN3CCC(c4ccccc4)CC3)c(C)o2)c1,0.5%
10,CCS(=O)(=O)c1ccc(C(=O)NC)c(Cl)c1Cl,-3.5%
11,Cc1cccc(N=C2NN=C(c3c[nH]c4ccccc34)CS2)c1,-4.7%
12,O=C(CCC(=O)Nc1ccccc1)N/N=C/c1ccccc1F,-1.2%
13,Cc1ccnc2nc(C(=O)Nc3nnc(-c4ccccc4)o3)nn12,-2.4%
14,COc1cccc(-c2nc(S(=O)(=O)c3ccccc3)c(N3CCOCC3)o2)c1,-0.7%
15,CC(Oc1ccccc1)C(=O)Nc1oc(-c2ccco2)c(-c2ccco2)c1C#N (configuration not stated),-6.2%
16,C=CCN(c1ccc(C(=O)Nc2cc(C)cc(C)c2)cc1)S(C)(=O)=O,-2.7%

row,SMILES,inhibition
1,Cc1ccc(Oc2ccc3c(c2)C(=O)N(c2cccc4cccnc24)C3=O)cc1,-5.2%
2,O=C(CCCN1C(=O)/C(=C/c2ccccc2)SC1=S)Nc1ccc(O)cc1,57.6% (active)
3,COc1ccc(C2=NOC(COC(=O)c3ccc4ccccc4n3)C2)cc1 (configuration not stated),3.5%
4,Cc1ccc(S(=O)(=O)Nc2nc(N)n(-c3ccccc3)n2)cc1,-5.1%
5,C/C(=N/N1CCN(Cc2cccc3ccccc23)CC1)c1cccnc1,-5.7%
6,CC(C)=CCN1CCN(Cc2ccc(Oc3ncccn3)cc2)CC1CCO (configuration not stated),-0.1%
7,C=CCc1cccc2cc(C(=O)Nc3ccc(NC(C)=O)cc3)c(=O)oc12,-2.7%
8,O=C(Nc1cccc(S(=O)(=O)Nc2ccc(Cl)cc2)c1)c1ccc2c(c1)OCCO2,-5.3%
9,Oc1ccc(N=Cc2sc3ccccc3c2Cl)cc1,65.5% (active)
10,CCc1cccc(C)c1NC(=S)N(CCCN1CCN(C)CC1)Cc1cccs1,-0.5%
11,O=C(Nc1ccnc(-c2ccncc2)n1)c1cccs1,-0.6%
12,CCOc1ccc(/C=C(/NC(=O)c2ccccc2)C(=O)NCCC(=O)O)cc1,-10.4%
13,Cc1cc(F)ccc1S(=O)(=O)N1CCCOC1CNC(=O)C(=O)NCCC1=CCCCC1 (configuration not stated),-3.9%
14,CC(=O)c1sc(NC(=O)c2ccc(C)cc2)nc1C,68.8% (active)
15,Cc1ccnc(SCC(N)=O)n1,-1.6%
16,CCN(CC)CCNC(=O)c1ccc(NC(=O)c2c(F)cccc2Cl)cc1,-2%

# Source: PubChem BioAssay AID1006 (Sanford-Burnham Center for Chemical Genomics, 2008)
